Measurements published in PubChem BioAssay (Tox21).
Inconclusive results are not listed. Where a call stands in place of a potency, no number is given. Unmarked numbers belong to inactive results. Activity calls are given as the source filed them. Calls follow the shape of the dose curve; as a rule, active = well fitted cell-killing curve with a large enough effect in the repeat runs; inconclusive = weak or mixed curves, or effect the other way; inactive = flat fitted curve, though single readings scatter.

test: qHTS RealTime-Glo MT Cell Viability Assay in HEK293 cells - 24 hour (AID 1224886); conditions: RealTime-Glo luminescence; series mostly up to 76.8 µM; also: nearly all actives have a fitted effect of over 50% in size; as to activity change, negative = cytotoxicity: top concentration of the series differs between compounds
Description: National Center for Advancing Translational Sciences [NCATS]
NIH Chemical Genomics Center [NCGC]
U.S. Environmental Protection Agency [EPA]
National Institutes of Environmental Health Sciences [NIEHS]
National Toxicology Program [NTP]
U.S. Food and Drug Administration [FDA]
Measure of cell viability is critical in the cell-base assay. Analysis of cell viability is necessary for the characterization of cell responses to cytotoxic drugs and environmental stress. A RealTime-Glo MT Cell Viability Assay to monitor cell viability in real time of continues cell culture during 40 hours of compound treatment was used to screen Tox21 10K library compounds in Hek293 cells. The RealTime-Glo MT Cell Viability Assay is a nonlytic, homogeneous, bioluminescent method to measure cell viability in real time using a simple, plate-based method. The assay involves adding NanoLuc luciferase and a cell-permeant prosubstrate to cells in culture. Viable cells reduce the proprietary prosubstrate to generate a substrate for NanoLuc luciferase. This substrate diffuses from cells into the surrounding culture medium, where it is rapidly used by the NanoLuc Enzyme to produce a luminescent signal. The signal correlates with the number of viable cells, making the assay well suited for cytotoxicity studies.
Tox21 Assay Protocol Summary:
The mixture of Hek293 cell suspension and reagents were dispensed at 600cells/6 ul/well in 1536-well tissue culture treated black solid bottom plates using a Multidrop dispenser. After the assay plates were incubated at a 37 C/5% CO2 incubator for 5 hours, 23 nL of compounds dissolved in DMSO, positive and negative controls was transferred to the assay plate by a pintool work station. The plates were incubated at 37 C for 40 hours. The luminescence intensity were measured at 0h, 8h, 16h, 24h, 32h and 40h time points using ViewLux plate reader during compound treatment.
Potency is read from the fitted curve at half-maximal effect.

SMILES	Potency	activity change, negative = cytotoxicity
CN1CCC(N(Cc2cccs2)c2ccccc2)CC1	inactive	
Nc1cc(C(=O)O)c(O)c(S(=O)(=O)O)c1	inactive	
NS(=O)(=O)c1ccc(N2CCCCS2(=O)=O)cc1	inactive	
CC(C)Nc1ccc(NC(C)C)c2c1C(=O)c1ccccc1C2=O	inactive	
CC1OC(=O)C(C)OC1=O (stereo not given)	inactive	
CCOC(=O)C(=O)CCc1ccccc1	inactive	
O=C(O)c1ccco1	inactive	
O=C(O)CC(=O)C(=O)O	inactive	
C=CC(=O)OCCOc1ccccc1	inactive	
CCCCCCCN	inactive	
CCn1cc(C(=O)O)c(=O)c2cnc(N3CCNCC3)nc21	inactive	
CCCCCCCCCCCC(=O)OC[C@@H](O)[C@H]1OC[C@H](OCCO)[C@H]1OCCO	inactive	
O=C1OC(=O)C2C3C=CC(C3)C12 (stereo not given)	inactive	
CCOC(=O)c1cccnc1	inactive	
O=C1OC(CN2CCOCC2)CN1/N=C/c1ccc([N+](=O)[O-])o1 (stereo not given)	inactive	
Brc1c2ccccc2c(Br)c2ccccc12		1.98% [at 6.97 µM]
CCCCCCCCCCCCCCCCOS(=O)(=O)O	inactive	
CCCCc1ncc(/C=C(\Cc2cccs2)C(=O)O)n1Cc1ccc(C(=O)O)cc1	inactive	
CCCCCCCCCCCCCCOS(=O)(=O)O	inactive	
OC[C@H]1O[C@@H](OCCc2ccc(O)cc2)[C@H](O)[C@@H](O)[C@@H]1O	inactive	

SMILES	Potency	activity change, negative = cytotoxicity
Cc1cc(N)c2cc(NC(=O)Nc3ccc4nc(C)cc(N)c4c3)ccc2n1	inactive	
C[C@H](CCC(=O)O)[C@H]1CC[C@H]2[C@@H]3CC[C@@H]4C[C@H](O)CC[C@]4(C)[C@H]3C[C@H](O)[C@]12C	inactive	
NCC(=O)CCC(=O)O	inactive	
CN(C)c1ccc(/C=C/c2ccc([N+](=O)[O-])cc2)cc1		-4.06% [at 6.97 µM]
O=C(c1ccc(F)cc1)C1CCN(CCn2c(=S)[nH]c3ccccc3c2=O)CC1	7.56 µM (active)	
COc1ccc(S(=O)(=O)N2C(=O)[C@@](c3ccccc3OC)(N3C[C@H](O)C[C@H]3C(=O)N(C)C)c3cc(Cl)ccc32)c(OC)c1	49 µM (active)	
CC1(c2ccccc2)OC(C(=O)O)=CC1=O (stereo not given)	inactive	
O=[N+]([O-])c1cccc(S(=O)(=O)O)c1	22.2 µM (active)	
CCOC(=O)NCCOc1ccc(Oc2ccccc2)cc1	21.9 µM (active)	
NCCCN1CCOCC1	inactive	
Cc1oc(-c2ccccc2)nc1CCOc1cccc2c1ccn2CCC(=O)O	inactive	
CC(C)O.CC(C)O.CCOC(=O)/C=C(\C)O.CCOC(=O)/C=C(\C)O.[Ti]	inactive	
CCN(CC)CCNC(=O)c1cc(Br)c(N)cc1OC	inactive	
C=CCOC(=O)CCC1CCCCC1	inactive	
CCCCCCCCCc1ccc(OCCOCCO)cc1	1.3 µM (active)	
CN(C)CCN(Cc1ccc(Cl)cc1)c1ccccn1	inactive	
Nc1ccc([N+](=O)[O-])c(C(F)(F)F)c1	inactive	
CN1Cc2cc(C(=O)N3CCC(C4CCNCC4)CC3)ccc2NC(CC(=O)O)C1=O (stereo not given)	inactive	
O=C1CCC(=O)O1	inactive	
CCOC(=O)C(F)(F)F	inactive	
